The source made the active and inactive calls.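 How the source made its calls: active means compounds whose cell count with miR-34 switched on is under 0.7 times the count with it off; inactive means the rest.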

The record followed here is PubChem BioAssay.

The nature of the first test: sensitizers of A549 cells to miR-34 induction, primary screen, imaging, A549 dox-inducible miR-34, nuclei and caspase counts (AID 1347080). Further: test concentration not given here. To be noted: A549 miR-34 inducible, Hoechst nuclei count, 48 h; stronger effect = lower value; cell number ratio, induced over uninduced.
On to `Fc1ccc(-c2nc3n(c2-c2ccncc2)CCS3)cc1`, for which the fold change was 0.866 (inactive).

On to `CN(C)c1cc2c(Nc3ccc4c(cnn4Cc4ccccc4)c3)ncnc2cn1`, for which the fold change was 1.64 (inactive).

In the case of `Cn1cc(C2=C(c3cn(CCCN)c4ccccc34)C(=O)NC2=O)c2ccccc21`, the fold change was 1.52 (inactive).

For `CN1C(=O)C(c2c[nH]c3ccccc23)=C(c2c[nH]c3ccccc23)C1=O`, the fold change was 0.868 (inactive).

As to `O=C1NC(=O)C(c2c[nH]c3ccccc23)=C1c1c[nH]c2ccccc12`, the fold change was 1.26 (inactive).

As for `N#Cc1c(NC(=O)c2ccccc2F)sc2c1CCCC2`, the fold change is 0.993 (inactive).

Consider `COc1ccc(COc2ccc(Cc3cnc(N)nc3N)cc2OC)cc1`, for which the fold change was 0.931 (inactive).

Staying with this test, now noted: A549 miR-34 inducible, Hoechst nuclei count, 48 h; measured here: relative caspase fold change +Dox/-Dox.
`Fc1ccc(-c2nc3n(c2-c2ccncc2)CCS3)cc1`: the fold change stood at 1.21.

In the case of `CN(C)c1cc2c(Nc3ccc4c(cnn4Cc4ccccc4)c3)ncnc2cn1`, the fold change amounted to 0.646.

For `Cn1cc(C2=C(c3cn(CCCN)c4ccccc34)C(=O)NC2=O)c2ccccc21`, the fold change stood at 0.871.

Take `CN1C(=O)C(c2c[nH]c3ccccc23)=C(c2c[nH]c3ccccc23)C1=O`: the fold change was 1.05.

On to `O=C1NC(=O)C(c2c[nH]c3ccccc23)=C1c1c[nH]c2ccccc12`, for which the fold change worked out at 0.968.

`N#Cc1c(NC(=O)c2ccccc2F)sc2c1CCCC2`: the fold change came out at 0.12.

As for `COc1ccc(COc2ccc(Cc3cnc(N)nc3N)cc2OC)cc1`, the fold change is 0.609.

The test is the same for the next values; noted with them: A549 miR-34 inducible, Hoechst nuclei count, 48 h; measured here: total cells with miR-34 induction; stronger effect = lower value.
For the compound `Fc1ccc(-c2nc3n(c2-c2ccncc2)CCS3)cc1`, the cell count was found to be 4970.

On to `CN(C)c1cc2c(Nc3ccc4c(cnn4Cc4ccccc4)c3)ncnc2cn1`, for which the cell count stood at 3320.

For the compound `Cn1cc(C2=C(c3cn(CCCN)c4ccccc34)C(=O)NC2=O)c2ccccc21`, the cell count turned out to be 5190.

With `CN1C(=O)C(c2c[nH]c3ccccc23)=C(c2c[nH]c3ccccc23)C1=O`, the cell count was 5070.

Consider `O=C1NC(=O)C(c2c[nH]c3ccccc23)=C1c1c[nH]c2ccccc12`, for which the cell count amounted to 5130.

In the case of `N#Cc1c(NC(=O)c2ccccc2F)sc2c1CCCC2`, the cell count worked out at 5190.

As for `COc1ccc(COc2ccc(Cc3cnc(N)nc3N)cc2OC)cc1`, the cell count was found to be 7300.

The same test, now with this note: A549 miR-34 inducible, Hoechst nuclei count, 48 h; measured here: total cells without miR-34 induction.
Consider `Fc1ccc(-c2nc3n(c2-c2ccncc2)CCS3)cc1`, for which the cell count turned out to be 5730.

As to `CN(C)c1cc2c(Nc3ccc4c(cnn4Cc4ccccc4)c3)ncnc2cn1`, the cell count stood at 2020.

Turning to `Cn1cc(C2=C(c3cn(CCCN)c4ccccc34)C(=O)NC2=O)c2ccccc21`, the cell count was 3420.

For the compound `CN1C(=O)C(c2c[nH]c3ccccc23)=C(c2c[nH]c3ccccc23)C1=O`, the cell count came out at 5840.

For `O=C1NC(=O)C(c2c[nH]c3ccccc23)=C1c1c[nH]c2ccccc12`, the cell count came out at 4070.

Take `N#Cc1c(NC(=O)c2ccccc2F)sc2c1CCCC2`: the cell count stood at 5220.

As for `COc1ccc(COc2ccc(Cc3cnc(N)nc3N)cc2OC)cc1`, the cell count is 7840.
